According to the supplement of paper PMC3334620:
The full ranking holds about 33,000 sequences; the median of “E-score (-0.5 to 0.5)” is about -0.04, and the highest 2% start at about 0.36. The list comes from a sample in which the highest values are over-represented; it also holds similar and randomly drawn sequences.

biological target: T1, Hmlalpha2 (UniProt P0CY09); test: PBM E-score (8-mer binding enrichment) (E-score (-0.5 to 0.5)); higher = stronger / more preferred TF binding; conditions: protein concentration: 200 nM; construct: GST-full length
T1 sequence: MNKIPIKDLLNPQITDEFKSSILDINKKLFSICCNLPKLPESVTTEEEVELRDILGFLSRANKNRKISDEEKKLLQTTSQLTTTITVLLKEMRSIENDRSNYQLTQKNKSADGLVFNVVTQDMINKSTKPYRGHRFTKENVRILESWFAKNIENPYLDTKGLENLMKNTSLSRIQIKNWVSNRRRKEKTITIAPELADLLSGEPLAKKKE
Method: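 Universal 'all 10-mer' protein binding microarrays (Agilent AMADID 015681) probed with GST-tagged S. cerevisiae TFs (full-length or DBD) made by in vitro transcription/translation (PURExpress), about 100-200 nM. Bound TF was detected with fluorescent anti-GST. Each ungapped 8-mer (which stands for itself and its reverse complement) is scored by the PBM enrichment score (E-score), a modified Wilcoxon-Mann-Whitney statistic from -0.5 to +0.5, computed with the Universal PBM Analysis Suite. Scale: above 0.35 generally sequence-specific binding.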

| Sequence | PBM E-score |
| --- | --- |
| CTGTTGTA | 0.253 |
| TAAATGTA | 0.38 |
| ACAACAAG | 0.298 |
| GACGTAAA | 0.28 |
| ATGCTGGC | 0.0473 |
| GTGACACA | 0.142 |
| AAACCTTT | -0.111 |
| AGTGTGTA | 0.395 |
| ACCCTGAT | -0.3 |
| ATCGCGTC | 0.216 |
| CATGTGAC | 0.19 |
| GAATTGAC | 0.104 |
| AGGTAAAG | 0.19 |
| GGAAGCTA | -0.236 |
| CCACAACA | 0.0233 |
| CTAACACA | 0.376 |
| CCCCTTCA | -0.233 |
| AGCATGTG | 0.22 |
| GTTACGTA | 0.293 |
| AGAGCTCC | -0.252 |
| AGCTGCAG | -0.168 |
| CAGCCACA | -0.111 |

| Sequence | PBM E-score |
| --- | --- |
| AGAATACG | 0.192 |
| ACTCCTCC | -0.17 |
| CTGCCAGA | -0.232 |
| CGTGTCAG | 0.273 |
| GCCTCTGA | -0.251 |
| TCACAGCA | 0.0289 |
| ACGTACAA | 0.273 |
| AGCGTGTA | 0.472 |
| CATAAACA | 0.384 |
| CATTTACG | 0.303 |
| ACACGCTC | 0.399 |
| GAACTCTA | 0.123 |
| CTTTGTAA | 0.414 |
| CAGGGCCG | -0.121 |
| AGCAGGCG | 0.046 |
| CTCTGCCA | -0.219 |
| GGTGTGCA | -0.155 |
| GAACACGC | 0.299 |
| ATTCACAA | 0.232 |
| CGTAAACA | 0.394 |
| GTATGCCA | -0.254 |
| GCACACAA | 0.155 |

| Sequence | PBM E-score |
| --- | --- |
| TCCATGAA | 0.043 |
| CTGTATAA | 0.209 |
| ACTTGTAC | 0.12 |
| ATGTGCTA | 0.0958 |
| CATCGACA | -0.0243 |
| CCGTGTTC | 0.328 |
| TCATGCAA | 0.107 |
| AGGGCCCA | -0.239 |
| AAGCTACA | 0.158 |
| AGATGTTG | -0.0256 |
| GTCGTGCA | 0.0844 |
| AATACATT | 0.329 |
| TACACGAA | 0.456 |
| CGGGTAAA | 0.234 |
| AACGAACC | 0.036 |
| TCATAGCA | -0.0434 |
| ACGCGCGT | 0.343 |
| AAGAGATG | -0.0147 |
| AGACATAA | 0.143 |
| GCTTAGAA | -0.00669 |
| CAGACACG | 0.0667 |
| AAGAACCG | 0.117 |

| Sequence | PBM E-score |
| --- | --- |
| ACGTGTCT | 0.193 |
| AAGTTCCG | -0.0355 |
| ACATAGCC | 0.231 |
| ATGTTACA | 0.401 |
| ATTCTGCA | -0.0444 |
| GGAAGGTA | -0.132 |
| CCCTCGCG | -0.199 |
| CACGGCTC | -0.0568 |
| AAATGTAG | 0.113 |
| GCATGGTA | 0.189 |
| GAATAACA | 0.39 |
| ATTTAGCC | 0.0155 |
| GGTTCTCA | -0.0328 |
| ATGTATTA | 0.428 |
| CAGCATTA | 0.109 |
| GGGTAATA | 0.193 |
| TATTTAGA | 0.28 |
| ATCTACAC | 0.45 |
| ATACTGAT | 0.126 |
| ATTAACTC | 0.216 |
